From PubChem BioAssay
Several values for one entry are separate records, joined by “and”; a condition that tells them apart may be missing. Equal entries are not always repeated. Activity calls are given as the source filed them.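 Rule for the calls, unless noted: active = normalized viability below 100% at a tested concentration; inactive = the rest.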

Columns and labels:
[1] = compounds altering viability of human ES cells (AID 493140; call rule not given here;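 note: cells exposed to compounds for four days before counting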); conditions: human embryonic stem cell survival screen; stronger effect = higher value
[2] = stimulators of insulin release from INS-1E, primary screen, cell-based, 5 mM glucose, NPC library (AID 1117329;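 active = compound raises insulin release from rat beta cells at 5 mM glucose, no numeric limit stated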); conditions: rat INS-1E insulin secretion, at 10 µM, stronger effect = higher value
[3] = growth inhibition of GSK3B-pretreated HCT116 cells – cell-based, CellTiter-Glo, 0.2 to 20 µM (AID 1117336;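 active = compounds lowering colon cancer cell viability after pretreatment blocking the GSK3B kinase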); conditions: HCT116 viability after GSK3B inhibitor, at 20 µM, stronger effect = higher value
[4] = inhibition of endothelial tube formation, primary screen, imaging, VEGF stimulated, CD31 staining, tube area, NPC library (AID 1117340;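 active = compound that reduces growth-factor-driven endothelial tube area in a mixed cell culture, no cutoff stated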); conditions: VEGF-stimulated ADSC/ECFC co-culture, at 10 µM, stronger effect = higher value
[5] = GLP1 release stimulators, primary, NCI-H716, NPC library (AID 1117341;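 active = compound raises GLP1 secretion from the human gut endocrine cells, with no numeric limit stated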); conditions: NCI-H716 cells, at 10 µM, stronger effect = higher value
[6] = HCT116 colon cancer cell growth inhibition, primary screen, CellTiter-Glo luminescence, NPC library (AID 1117342;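 active = compounds that lower survival of HCT116 colon cancer cells in the luminescence readout, no numeric limit stated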); conditions: at 20 µM (top of the series)
[7] = reduced SW480 viability measured with CellTiter-Glo, NPC library, primary (AID 1117343;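 active = compounds that lower viability of the colon cancer cells in the luminescence readout, with no numeric limit stated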); conditions: CellTiter-Glo luminescence; at 20 µM (top of the series) unless noted
[8] = NPC library primary testing for decreased DLD-1 cell viability via CellTiter-Glo (AID 1117346;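 active = compounds that lower survival of DLD-1 colon cancer cells in the luminescence readout, no cutoff given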); conditions: DLD-1 viability, CellTiter-Glo luminescence; at 20 µM (top of the series)
[9] = molecular target: 6-phosphogluconate dehydrogenase, decarboxylating (Homo sapiens) (UniProt P52209); experiment: inhibition of human phosphogluconate dehydrogenase – biochemical, recombinant enzyme, NADPH absorbance, primary screen (AID 1159550;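 active = at least 20% inhibition of 6-phosphogluconate dehydrogenase activity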); conditions: recombinant 6PGD, NADPH absorbance 341 nm; at 10 µM; stronger effect = higher value
[10] = modulation of C. elegans fzo-1 (AID 1259413; call rule not given here;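 note: fzo-1 mutant C. elegans worms in liquid wells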); conditions: C. elegans fzo-1 modulator screen, mean read-out; stronger effect = higher value
[11] = EMT-state selective cytotoxicity in co-culture – imaging, PC-3E GFP, TEM4-18 mCherry, primary screen (AID 1345086;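 active = compounds killing one labelled cell type while sparing the other, by normalised counts and ratio limits, not self-fluorescent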;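 for all read-outs here: cells exposed to compound for 72 h before imaging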;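 for red/green cell ratio (normalised): normalised mesenchymal count divided by normalised epithelial count so high means epithelial killing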); conditions: PC-3E GFP / TEM4-18 mCherry co-culture, imaging cell counts, at 1 µM; for red/green cell ratio (normalised): actives lie on both sides, counts scaled to control wells, 1 = unselective
[12] = blockers of cellular phospholipid synthesis – cell-based, LOPAC library, screen 4, primary screen (AID 1347384; call rule not given here); conditions: animal cells, phospholipid biosynthesis inhibition screen; at 10 µM
[13] = MELAS cybrid and Rieske KO viability enhancers – cell-based, MELAS cybrids, Rieske KO mouse fibroblasts, CellTiter-Glo, primary screen (AID 1508586;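 active = mean z-score across replicates of 1.96 or higher in either the MELAS or the Rieske mutant cell line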;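 note: z relative to plate mean and SD of compound and empty wells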); conditions: low glucose
[14] = molecular target: NAD(+) hydrolase SARM1 (Homo sapiens) (UniProt Q6SZW1); experiment: blocking NAD cleavage by SARM1 SAM-TIR – cell lysate, NAD-Glo luminescence (AID 1508614;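 active = compound whose remaining NAD level is above about 45 nM, limit read from the data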;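 note: higher remaining NAD means stronger inhibition of SARM1 NADase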); conditions: SAM-TIR HEK293T lysate NADase, at 1 µM, stronger effect = higher value
[15] = molecular target: Mitogen-activated protein kinase 7 (Homo sapiens) (UniProt Q13164); experiment: Gal4-ERK5 driven luciferase induction – cell-based, HTS, primary screen (AID 1508626;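 active = luciferase signal above three times the same-plate solvent-only control wells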;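 note: luciferase driven by Gal4-ERK5 fusion binding five Gal4 sites before minimal TATA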); conditions: HeLa Gal4-ERK5 transactivation, 18 h, at 5 µM, stronger effect = higher value
[16] = viability loss with induced miR-34 in A549 – imaging, A549 dox-inducible miR-34, nuclei and caspase counts, primary screen (AID 1347080;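 active = compounds whose cell count with miR-34 switched on is under 0.7 times the count with it off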); conditions: A549 miR-34 inducible, Hoechst nuclei count, 48 h
[17] = galactose survival enhancers in mitochondrial complex I cybrids – cell-based, galactose medium, ATP luminescence, primary screen (AID 1645843;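 active = z-score of at least 1.8 in each of two replicates, scored against plate mean and spread of sample wells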;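 note: positive z means more ATP and so rescue of galactose-driven cybrid death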); conditions: complex I mutant cybrid cells, 72 h, stronger effect = higher value
[18] = Wnt pathway potentiators raising nuclear beta-catenin – imaging, WNT3A-conditioned medium, mouse C2C12, NPC library, primary screen (AID 1117326; in the data active = nuclear beta-catenin stimulation mostly above about 4.2%, no sharp cut-off; inactive = mostly below about 10%); conditions: stronger effect = higher value
[19] = drug combination growth inhibition, ovarian cancer – cell-based, oncology-focused library, rucaparib conditional, profiling panel (AID 1508598); conditions: patient-derived ovarian cancer cells, CellTiter-Glo viability, 144 h, stronger effect = lower value
[20] = measured here: epithelial PC-3E GFP cell survival
[21] = measured here: mesenchymal TEM4-18 mCherry cell survival
[22] = MELAS cybrid survival, CellTiter-Glo 48 h, stronger effect = higher value
[23] = Rieske KO mouse fibroblast survival, CellTiter-Glo 72 h
[24] = stronger effect = lower value, cell number ratio, induced over uninduced
[25] = measured here: relative caspase fold change +Dox/-Dox
[26] = measured here: total cells with miR-34 induction, stronger effect = lower value
[27] = measured here: total cells without miR-34 induction

Sequence of 6-phosphogluconate dehydrogenase, decarboxylating (Homo sapiens) (P52209 whole entry, looked up): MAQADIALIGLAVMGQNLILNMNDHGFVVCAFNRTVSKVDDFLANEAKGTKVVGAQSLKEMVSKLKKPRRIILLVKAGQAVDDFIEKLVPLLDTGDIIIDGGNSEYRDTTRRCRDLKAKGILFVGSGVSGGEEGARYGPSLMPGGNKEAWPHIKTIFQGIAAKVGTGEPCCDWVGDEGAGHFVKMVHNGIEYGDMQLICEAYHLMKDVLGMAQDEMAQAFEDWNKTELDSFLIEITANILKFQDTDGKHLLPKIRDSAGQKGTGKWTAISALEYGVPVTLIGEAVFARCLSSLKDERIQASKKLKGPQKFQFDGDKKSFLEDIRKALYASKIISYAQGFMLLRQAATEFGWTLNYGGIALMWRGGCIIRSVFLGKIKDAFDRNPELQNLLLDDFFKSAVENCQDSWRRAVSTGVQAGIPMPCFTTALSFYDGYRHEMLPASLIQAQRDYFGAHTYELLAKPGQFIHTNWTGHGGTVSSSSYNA
Sequence of NAD(+) hydrolase SARM1 (Homo sapiens) (Q6SZW1 whole entry, looked up, the tested form may be a part): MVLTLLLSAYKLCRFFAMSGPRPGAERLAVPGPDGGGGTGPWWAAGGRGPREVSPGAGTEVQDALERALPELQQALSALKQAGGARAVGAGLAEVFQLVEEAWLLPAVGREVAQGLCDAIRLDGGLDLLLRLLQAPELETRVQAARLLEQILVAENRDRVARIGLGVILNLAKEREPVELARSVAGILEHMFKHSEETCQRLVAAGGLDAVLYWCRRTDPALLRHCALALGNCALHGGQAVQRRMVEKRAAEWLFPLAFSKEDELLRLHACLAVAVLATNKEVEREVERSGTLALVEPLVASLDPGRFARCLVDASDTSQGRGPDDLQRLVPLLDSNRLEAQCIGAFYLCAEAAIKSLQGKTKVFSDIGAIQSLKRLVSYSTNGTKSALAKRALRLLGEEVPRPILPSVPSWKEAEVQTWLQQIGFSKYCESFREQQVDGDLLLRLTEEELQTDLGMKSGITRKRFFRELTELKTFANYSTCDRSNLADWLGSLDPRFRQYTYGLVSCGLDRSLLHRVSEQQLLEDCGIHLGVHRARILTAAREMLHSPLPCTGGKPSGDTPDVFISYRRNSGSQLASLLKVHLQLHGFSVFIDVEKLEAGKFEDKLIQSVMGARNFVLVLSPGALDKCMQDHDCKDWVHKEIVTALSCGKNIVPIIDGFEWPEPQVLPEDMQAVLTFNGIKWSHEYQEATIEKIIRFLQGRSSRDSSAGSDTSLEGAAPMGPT
Sequence of Mitogen-activated protein kinase 7 (Homo sapiens) (Q13164 whole entry, looked up, the tested form may be a part): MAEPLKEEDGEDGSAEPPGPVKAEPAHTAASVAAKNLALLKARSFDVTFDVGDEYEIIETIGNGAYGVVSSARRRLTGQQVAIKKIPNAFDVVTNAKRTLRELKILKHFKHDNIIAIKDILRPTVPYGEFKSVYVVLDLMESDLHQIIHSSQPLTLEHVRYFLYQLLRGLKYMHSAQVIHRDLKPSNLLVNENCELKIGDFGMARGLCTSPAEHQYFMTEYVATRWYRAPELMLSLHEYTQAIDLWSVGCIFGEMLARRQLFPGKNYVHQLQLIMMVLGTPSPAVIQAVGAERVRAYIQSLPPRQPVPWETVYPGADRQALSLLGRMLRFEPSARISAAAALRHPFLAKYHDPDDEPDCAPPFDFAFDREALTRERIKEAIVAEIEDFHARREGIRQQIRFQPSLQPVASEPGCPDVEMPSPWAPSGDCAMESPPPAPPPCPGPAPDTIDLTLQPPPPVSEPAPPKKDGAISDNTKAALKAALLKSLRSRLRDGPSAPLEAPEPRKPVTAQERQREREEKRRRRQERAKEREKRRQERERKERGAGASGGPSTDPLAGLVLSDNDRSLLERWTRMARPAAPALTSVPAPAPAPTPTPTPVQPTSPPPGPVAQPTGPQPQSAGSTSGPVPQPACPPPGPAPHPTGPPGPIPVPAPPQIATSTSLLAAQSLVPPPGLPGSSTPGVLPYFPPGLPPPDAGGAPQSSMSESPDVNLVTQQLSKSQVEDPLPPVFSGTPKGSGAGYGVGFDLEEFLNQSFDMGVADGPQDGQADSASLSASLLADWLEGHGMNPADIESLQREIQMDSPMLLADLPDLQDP

CN1CCN(C2=Nc3cc(Cl)ccc3Nc3ccccc32)CC1
1.09: normalised cell number [11, 20]
0.276 and 0.587: z-score [13, 23]
inactive: survival [1] 15.2 | insulin secretion stimulation [2] 3.6% | viability decrease [3] 17.2% | tube area decrease [4] -0.2% | GLP1 secretion stimulation [5] 7.2% | viability decrease (inhibition) [8] 14.1% | inhibition [9] -3.75% | mean signal [10] 262 | red/green cell ratio (normalised) [11] 1.04 | outcome [12] | z-score [13, 22] -1.17 and -0.401 and 0.405 | remaining NAD [14] 10 nM | luciferase signal [15] 24 AU
1.14: normalised cell number [11, 21]
active: inhibition of viability [6] 63% | viability decrease (inhibition) [7] 66.6%

CO[C@]1(NC(=O)CSC(F)F)C(=O)N2C(C(=O)O)=C(CSc3nnnn3CCO)CO[C@H]21
inactive: insulin secretion stimulation [2] 0.75% | viability decrease [3] 11.4% | tube area decrease [4] 7.5% | GLP1 secretion stimulation [5] 4% | inhibition of viability [6] -0.4% | viability decrease (inhibition) [7] -2.1% | viability decrease (inhibition) [8] -3.6%

CN/C(=C\[N+](=O)[O-])NCCSCc1ccc(CN(C)C)o1
1.03: normalised cell number [11, 20]
inactive: survival [1] 19.6 | insulin secretion stimulation [2] -1% | viability decrease [3] -7.5% | tube area decrease [4] 7% | GLP1 secretion stimulation [5] -1.4% | inhibition of viability [6] 2.23% | viability decrease (inhibition) [7] -25.8% | viability decrease (inhibition) [8] -22.7% | inhibition [9] -3.38% | mean signal [10] 267 | red/green cell ratio (normalised) [11] 1.01 | fold change [16, 24] 0.934 and 0.989 and 0.926 | outcome [12] | remaining NAD [14] 10 nM | luciferase signal [15] 28 AU | z-score [17] 0.37 and -0.285
10600 and 10300 and 12000: cell count [16, 26]
11300 and 10400 and 13000: cell count [16, 27]
0.757 and 2.23 and 4.08: fold change [16, 25]
1.04: normalised cell number [11, 21]

COc1ccccc1N1CCN(CCCCNC(=O)c2ccc(-c3ccc(C(C)=O)cc3)cc2)CC1
0.93: fold change [16, 25]
8920: cell count [16, 26]
inactive: nuclear beta-catenin stimulation ([18]; at 10 µM) 9.8% | viability decrease (inhibition) [8] 13.8% | fold change [16, 24] 0.929 | z-score [17] -0.635
active: viability decrease [3] 55.6% | inhibition of viability [6] 51.4% | viability decrease (inhibition) [7] 69.7%
9600: cell count [16, 27]
9.2%: nuclear beta-catenin stimulation ([18]; stimulation, at 2 µM)

CC(C)(C)NC(=O)[C@@H]1C[C@@H]2CCCC[C@H]2CN1C[C@@H](O)[C@H](Cc1ccccc1)NC(=O)[C@H](CC(N)=O)NC(=O)c1ccc2ccccc2n1
active: inhibition of viability [6] 74% | viability decrease (inhibition) [7] 92.3% | viability decrease (inhibition) [8] 88.3%
inactive: insulin secretion stimulation [2] 1.9% | viability decrease [3] 45.8% | tube area decrease [4] 29.6% | GLP1 secretion stimulation [5] -3.7%

Cc1ccc(-n2nc(C(C)(C)C)cc2NC(=O)Nc2ccc(OCCN3CCOCC3)c3ccccc23)cc1
active: viability decrease [3] 73% | inhibition of viability [6] 66.5% | viability decrease (inhibition) [7] 64.1% | viability ([19]; at 0.00122 µM, OCI-C5x cells, with rucaparib 10 µM, 100% = cells with rucaparib alone) 97.2% | viability ([19]; at 0.00122 µM, OCI-P5x cells, with rucaparib 20 µM, 100% = cells with rucaparib alone) 97.9% | viability ([19]; at 0.00488 µM, OCI-P5x cells, with rucaparib 20 µM, 100% = cells with rucaparib alone) 91.6% | viability ([19]; at 0.313 µM, OCI-P5x cells, with rucaparib 20 µM, 100% = cells with rucaparib alone) 97.2% | viability ([19]; at 1.25 µM, OCI-P5x cells, with rucaparib 20 µM, 100% = cells with rucaparib alone) 96.1% | viability ([19]; at 1.25 µM, OCI-P5x cells, without rucaparib) 95.3% | viability ([19]; at 5 µM, OCI-P5x cells, with rucaparib 20 µM, 100% = cells with rucaparib alone) 96.1% | viability ([19]; at 5 µM, OCI-P5x cells, without rucaparib) 94.8%
inactive: nuclear beta-catenin stimulation ([18]; at 10 µM) 13.4% | viability decrease (inhibition) [8] 31% | fold change [16, 24] 0.925 | z-score [13, 22] -0.536 | viability ([19]; at 0.000305 µM, OCI-C5x cells, with rucaparib 10 µM, 100% = cells with rucaparib alone) 105% | viability ([19]; at 0.000305 µM, OCI-C5x cells, without rucaparib) 123% | viability ([19]; at 0.000305 µM, OCI-P5x cells, with rucaparib 20 µM, 100% = cells with rucaparib alone) 112% | viability ([19]; at 0.000305 µM, OCI-P5x cells, without rucaparib) 115% | viability ([19]; at 0.00122 µM, OCI-C5x cells, without rucaparib) 113% | viability ([19]; at 0.00122 µM, OCI-P5x cells, without rucaparib) 104% | viability ([19]; at 0.00488 µM, OCI-C5x cells, with rucaparib 10 µM, 100% = cells with rucaparib alone) 106% | viability ([19]; at 0.00488 µM, OCI-C5x cells, without rucaparib) 116% | viability ([19]; at 0.00488 µM, OCI-P5x cells, without rucaparib) 111% | viability ([19]; at 0.0195 µM, OCI-C5x cells, with rucaparib 10 µM, 100% = cells with rucaparib alone) 105% | viability ([19]; at 0.0195 µM, OCI-C5x cells, without rucaparib) 120% | viability ([19]; at 0.0195 µM, OCI-P5x cells, with rucaparib 20 µM, 100% = cells with rucaparib alone) 101% | viability ([19]; at 0.0195 µM, OCI-P5x cells, without rucaparib) 108% | viability ([19]; at 0.0781 µM, OCI-C5x cells, with rucaparib 10 µM, 100% = cells with rucaparib alone) 100% | viability ([19]; at 0.0781 µM, OCI-C5x cells, without rucaparib) 107% | viability ([19]; at 0.0781 µM, OCI-P5x cells, with rucaparib 20 µM, 100% = cells with rucaparib alone) 108% | viability ([19]; at 0.0781 µM, OCI-P5x cells, without rucaparib) 109% | viability ([19]; at 0.313 µM, OCI-C5x cells, with rucaparib 10 µM, 100% = cells with rucaparib alone) 107% | viability ([19]; at 0.313 µM, OCI-C5x cells, without rucaparib) 114% | viability ([19]; at 0.313 µM, OCI-P5x cells, without rucaparib) 101% | viability ([19]; at 1.25 µM, OCI-C5x cells, with rucaparib 10 µM, 100% = cells with rucaparib alone) 107% | viability ([19]; at 1.25 µM, OCI-C5x cells, without rucaparib) 115% | viability ([19]; at 5 µM, OCI-C5x cells, with rucaparib 10 µM, 100% = cells with rucaparib alone) 117% | viability ([19]; at 5 µM, OCI-C5x cells, without rucaparib) 144%
0.866: fold change [16, 25]
7750: cell count [16, 26]
7%: nuclear beta-catenin stimulation ([18]; stimulation, at 2 µM)
-0.851: z-score [13, 23]
8380: cell count [16, 27]

CC(C(=O)O)c1cccc(C(=O)c2ccccc2)c1 (configuration not stated)
inactive: survival [1] 15.6 | insulin secretion stimulation [2] 1.7% | viability decrease [3] 9.9% | tube area decrease [4] -21.2% | GLP1 secretion stimulation [5] 1.2% | inhibition of viability [6] 1.73% | viability decrease (inhibition) [7] 1.9% | viability decrease (inhibition) [8] -13.8% | inhibition [9] -9.9% | mean signal [10] 232 | red/green cell ratio (normalised) [11] 1.06 | outcome [12] | z-score [13, 22] -0.241 and 0.309 and -0.387 | remaining NAD [14] 10 nM | luciferase signal [15] 60 AU | z-score [17] 0.45 and 0.27 and 0.89
1.07: normalised cell number [11, 20]
0.963 and -0.169 and -0.868: z-score [13, 23]
1.13: normalised cell number [11, 21]
